These results are taken from PubChem BioAssay (Tox21).

Records with an inconclusive call do not appear. A call without a number means that no potency is given here. Values without a mark were called inactive. Calls of active or inactive are those of the source. Calls come from the whole dose curve; as a rule, active = well fitted activation curve with a large enough effect in the signal ratio in the repeat runs (not every such curve was filed as active); inconclusive = weak or mixed curves, or effect the other way; inactive = no such curve, though single readings can be large or run the other way; the % refers to the signal ratio.
Potency is the fitted concentration of half-maximal effect.

The target in the experiment is Glucocorticoid receptor (Homo sapiens) (UniProt P04150). The experiment can be described thus: qHTS assay to identify small molecule agonists of the glucocorticoid receptor (GR) signaling pathway (AID 720691). The note with it: GR-bla HeLa, beta-lactamase reporter ratio, 18 h; series mostly up to 62.4 µM. From the text: U.S. Tox21 Program National Center for Advancing Translational Sciences [NCATS] NIH Chemical Genomics Center [NCGC] U.S. Environmental Protection Agency [EPA] National Institutes of Environmental Health Sciences [NIEHS] National Toxicology Program [NTP] U.S. Food and Drug Administration [FDA] Tox21 Assay Overview: The Glucocorticoid receptor (GR) is one of the members of the nuclear receptor family of ligand-dependent transcription factors. GR plays a critical role in carbohydrate, protein and lipid metabolisms and programmed cell death. CellSensor GR-bla HeLa cell line (Invitrogen) contains a beta-lactamase reporter gene under the control of the glucocorticoid response element stably integrated into HeLa cells, a cervical cancer cell line that expresses glucocorticoid receptor. The activation of the reporter gene under culture conditions can be detected by fluorescence intensity. This cell line has been used to screen the Tox21 10K compound library and to identify the compounds that activate the GR signaling.
Glucocorticoid receptor (Homo sapiens), sequence (P04150 whole entry, looked up): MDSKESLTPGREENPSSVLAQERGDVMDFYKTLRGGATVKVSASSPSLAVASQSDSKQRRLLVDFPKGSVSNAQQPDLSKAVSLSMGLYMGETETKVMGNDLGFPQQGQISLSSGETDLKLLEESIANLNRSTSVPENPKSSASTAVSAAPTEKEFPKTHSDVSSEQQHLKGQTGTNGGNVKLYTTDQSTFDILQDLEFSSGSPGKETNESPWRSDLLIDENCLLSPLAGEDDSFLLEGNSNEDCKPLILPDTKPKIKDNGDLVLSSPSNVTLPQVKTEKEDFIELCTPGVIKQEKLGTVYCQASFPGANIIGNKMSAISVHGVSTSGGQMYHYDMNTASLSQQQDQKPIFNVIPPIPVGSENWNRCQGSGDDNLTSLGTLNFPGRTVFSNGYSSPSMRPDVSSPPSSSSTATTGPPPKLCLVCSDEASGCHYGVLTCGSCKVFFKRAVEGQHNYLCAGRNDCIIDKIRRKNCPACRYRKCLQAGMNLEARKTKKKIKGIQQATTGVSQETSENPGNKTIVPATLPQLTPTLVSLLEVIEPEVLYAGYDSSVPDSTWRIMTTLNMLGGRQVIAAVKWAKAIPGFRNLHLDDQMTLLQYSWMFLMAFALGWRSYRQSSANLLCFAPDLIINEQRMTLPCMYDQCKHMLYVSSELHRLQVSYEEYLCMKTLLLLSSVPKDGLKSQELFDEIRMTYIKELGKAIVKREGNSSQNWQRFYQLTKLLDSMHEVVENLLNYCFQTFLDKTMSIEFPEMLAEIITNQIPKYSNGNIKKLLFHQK
Tox21 Assay Protocol Summary: The GR-bla HeLa cells were dispensed at 1500 cells/6 ul/well in 1536-well black wall/clear bottom plates using a Multidrop Combi (ThermoFisher Scientific, Waltham, MA) dispenser. After the assay plates were incubated at a 37 C/5% CO2 incubator for 4 hours, 23 nL of compounds dissolved in DMSO, positive controls or DMSO only was transferred to the assay plate by a pintool station (Kalypsys, San Diego, CA). The plates were incubated at 37 C for 18 hours. After 1 uL of LiveBLAzerTM B/G FRET substrate was added using a Flying Reagent Dispenser (Aurora Discovery, San Diego, CA), the plates were incubated at room temperature for 2 hours, and fluorescence intensity was measured by an Envision plate reader (PerkinElmer, Shelton, CT).
Background: Quantitative high-throughput screening tests each substance at several concentrations.
With `CCCCCCOc1ccc(N)cc1`, the Potency result is “inactive”.

Consider `CCCCCCCCCCCCCCCCOP(=O)([O-])OCC[N+](C)(C)C`, for which the Potency result was “inactive”. As to `CC[C@H]1CC[C@H](NCc2cc3c(cc2OC)[C@H]2C[C@H]2C(=O)N3C)[C@H](c2ccccc2)N1`, the Potency entry was “inactive”. The same measure, in the same setting: for `CCC(=O)Nc1ccc(O)cc1` the value was “inactive”. In the case of `CC(C)=CCCC(C)CCOC=O` (stereo not given), the Potency result was “inactive”. On the same count and under the same terms, for `Cc1c(C(=O)NCCO)[n+](=O)c2ccccc2n1[O-]` the value was “inactive”; for `CCc1cc(Cl)c(OC)c(C(=O)NC[C@@H]2CCCN2CC)c1O`, “inactive”. On the same count and under the same terms, the value for `ClC(Cl)Cl` was “inactive”. Same read-out and setting: for `CC(=O)N(CC(O)CN(C(C)=O)c1c(I)c(C(=O)NCC(O)CO)c(I)c(C(=O)NCC(O)CO)c1I)c1c(I)c(C(=O)NCC(O)CO)c(I)c(C(=O)NCC(O)CO)c1I` (stereo not given) the value was “inactive”; for `CC(=O)OC(C)OC(C)=O`, “inactive”; for `CN1CCN(c2c(F)cc3c(=O)c(C(=O)O)cn4c3c2SCC4)CC1`, “inactive”.

On to `O=C1CCCCC1C1CCCCC1` (stereo not given), for which the Potency result was “inactive”. Still for that read-out and setting: the value for `COc1nc(C)nc(NC(=O)NS(=O)(=O)c2ccccc2OCCCl)n1` was “inactive”; that for `Cc1c(N)cccc1N` was “inactive”. Still for that read-out and setting: for `CC(C)=CCC[C@](C)(O)[C@@H]1CC=C(C)CC1` the value was “inactive”.

Take `Oc1ccccc1C=NCc1ccccc1`: the Potency result was “inactive”.

As for `O=C1CCN(c2ccccc2)N1`, the Potency result is “inactive”. Same read-out and setting: for `C[C@]12CCC(=O)C=C1CC[C@@H]1[C@@H]2CC[C@@]2(C)[C@H]1CC[C@]2(O)C(=O)CO` the value was 12 µM (active); for `CCOc1ccc2nc(N)sc2c1`, “inactive”; for `CC(C)C(=O)OC/C=C/c1ccccc1`, “inactive”.

Turning to `CN1CCN(C2=Nc3cc(F)ccc3Cc3ccccc32)CC1`, the Potency result was “inactive”. The same measure, in the same setting: the value for `CCCCC(CC)COC(=O)COc1cc(Cl)c(Cl)cc1Cl` (stereo not given) was “inactive”. Consider `CCC(=O)c1ccc2c(c1)N(CCCN(C)C)c1ccccc1S2`, for which the Potency entry was “inactive”. Same read-out and setting: for `Nc1cccc(S(=O)(=O)O)c1` the value was “inactive”. On to `NC(Cc1ccc(F)cc1)C(=O)O` (stereo not given), for which the activation is -7.29% [at 6.9 µM]. In the case of `O=C(O[C@@H](C(=O)O)[C@@H](OC(=O)c1ccccc1)C(=O)O)c1ccccc1`, the Potency entry is “inactive”. Same read-out and setting: the value for `O=C(Cl)c1cccc([N+](=O)[O-])c1` was “inactive”; that for `CCCCCCCCOC(=O)CCCCCCCCC(=O)OCCCCCCCC` was “inactive”; that for `Cc1ccc([N+](=O)[O-])c(N)c1` was “inactive”. Same read-out and setting: the value for `O=S(=O)(O)C(F)(F)F` was “inactive”; that for `CS(=O)(=O)c1ccc([C@@H](O)[C@@H](CF)NC(=O)C(Cl)Cl)cc1` was “inactive”; that for `Cc1ccc(C)c(N)c1` was “inactive”. Still for that read-out and setting: the value for `Oc1ccccc1F` was “inactive”; that for `CCCc1c2oc(C(=O)O)cc(=O)c2cc2c(=O)cc(C(=O)O)n(CC)c12` was “inactive”; that for `O=C1CCC(C2CCCCC2)CC1` was “inactive”. With `CCCCCCC`, the Potency entry is “inactive”. Still for that read-out and setting: the value for `OCCN(CCO)c1ccccc1` was “inactive”; that for `Cc1nc(-c2ccccn2)ncc1C(=O)Nn1cc(C)c2cc(F)ccc21` was “inactive”; that for `CC/C=C\CCOC(=O)C(C)C` was “inactive”.

In the case of `C1CSCCS1`, the Potency result was “inactive”.
